# Screening results as filed in PubChem BioAssay.
# This is a sample that favours compounds with a hit; in the whole collection about 1.6% have one here.
# Casp6 inh: blocks human caspase-6 cleavage activity | inhibition, % at 12.5 µM | 350,000 tested, 0.53% active | purified caspase-6, Z-VEID-R110 cleavage fluorescence | P55212;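 active = mean inhibition across replicates at least about 35%, with every replicate also reaching that limit, limit read from the data; inconclusive = only one of the two criteria met; inactive = neither criterion met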;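 note: 0% = median of neutral control wells and 100% = no fluorescence left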
# SIRT5 inh: sirtuin-5 (human) deacylase inhibition; Q9NXA8; Purified SirT5, succinyl-peptide AMC, trypsin-coupled fluorescence; inhibition, % at 15 µM; 330,000 tested, 1.1% active; in the data active = inhibition above about 15%; inconclusive = no clear call, values can overlap the other calls
# NSD2 HMT inh: NSD2 (human) methyltransferase inhibition; O96028; NSD2 peptide methylation, AlphaScreen, 120 min; inhibition, % at 12.5 µM; 310,000 tested, 0.54% active; AID 743445; in the data active = inhibition above about 50%
# Target sequence (O96028 whole entry, looked up): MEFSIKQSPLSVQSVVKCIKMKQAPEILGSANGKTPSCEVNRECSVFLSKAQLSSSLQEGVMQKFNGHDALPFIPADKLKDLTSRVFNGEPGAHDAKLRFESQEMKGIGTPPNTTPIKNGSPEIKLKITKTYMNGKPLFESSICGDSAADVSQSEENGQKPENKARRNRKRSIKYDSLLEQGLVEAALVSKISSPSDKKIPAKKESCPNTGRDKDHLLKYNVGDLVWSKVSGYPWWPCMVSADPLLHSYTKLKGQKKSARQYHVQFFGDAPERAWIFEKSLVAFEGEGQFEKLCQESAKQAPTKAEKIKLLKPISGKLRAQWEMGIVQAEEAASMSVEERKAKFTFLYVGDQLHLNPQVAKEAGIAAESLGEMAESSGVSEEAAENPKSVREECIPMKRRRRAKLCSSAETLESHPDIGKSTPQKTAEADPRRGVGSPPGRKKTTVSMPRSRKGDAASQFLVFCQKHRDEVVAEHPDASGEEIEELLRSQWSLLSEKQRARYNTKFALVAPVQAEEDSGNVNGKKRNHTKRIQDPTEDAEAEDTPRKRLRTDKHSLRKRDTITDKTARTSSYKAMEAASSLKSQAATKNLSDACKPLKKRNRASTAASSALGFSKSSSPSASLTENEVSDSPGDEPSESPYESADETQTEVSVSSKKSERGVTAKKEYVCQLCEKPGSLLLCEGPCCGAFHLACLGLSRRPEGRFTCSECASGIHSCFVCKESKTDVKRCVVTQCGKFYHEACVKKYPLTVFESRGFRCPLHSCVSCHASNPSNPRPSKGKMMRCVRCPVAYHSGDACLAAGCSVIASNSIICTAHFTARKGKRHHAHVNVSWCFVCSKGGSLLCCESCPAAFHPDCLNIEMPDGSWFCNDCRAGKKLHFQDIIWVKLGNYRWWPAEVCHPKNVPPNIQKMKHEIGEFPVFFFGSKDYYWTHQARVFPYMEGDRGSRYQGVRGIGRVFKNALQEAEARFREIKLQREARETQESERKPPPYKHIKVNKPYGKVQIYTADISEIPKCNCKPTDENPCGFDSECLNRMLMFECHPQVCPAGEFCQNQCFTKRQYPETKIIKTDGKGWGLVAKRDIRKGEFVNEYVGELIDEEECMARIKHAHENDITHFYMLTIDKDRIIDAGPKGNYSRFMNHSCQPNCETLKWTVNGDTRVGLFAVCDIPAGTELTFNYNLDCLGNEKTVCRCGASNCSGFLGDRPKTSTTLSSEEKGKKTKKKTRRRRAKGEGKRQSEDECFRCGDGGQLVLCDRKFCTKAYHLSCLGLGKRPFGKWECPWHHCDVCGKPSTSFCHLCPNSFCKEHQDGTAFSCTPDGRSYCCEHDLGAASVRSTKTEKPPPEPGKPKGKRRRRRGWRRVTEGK
# SUMO HTRF inh: SUMOylation inhibition; P63279; HTRF SUMOylation assay, SAE1/SAE2 + UBC9, in vitro; inhibition, % at 35 µM; 290,000 tested, 0.36% active; in the data active = inhibition above about 50%, passing the limit was not always enough; inconclusive = no clear call, values can overlap the other calls
# Numbers without * were called inactive; u = inconclusive; x = not tested or not shown.
SMILES,Casp6 inh,SIRT5 inh,NSD2 HMT inh,SUMO HTRF inh
Cc1ccc2nc3c(cc(S(=O)(=O)c4ccccc4)c(=N)n3Cc3ccco3)c(=O)n2c1,11,-1,1,80*
Cc1nnc(N2C(=O)c3oc4ccccc4c(=O)c3C2c2ccco2)s1 (stereo unspecified),38*,x,x,8
Cc1cc(OC(C)C(=O)NCC(O)c2ccccc2)c2c(C)c(C)c(=O)oc2c1 (stereo unspecified),2,-6,-6,18
COc1ccc(N=C2S/C(=C\c3ccc(OCC(=O)O)cc3)C(=O)N2CCc2c[nH]c3ccccc23)cc1,83*,50*,x,35
COc1cc2c(cc1OC)C(=S)NC1(CCCC1)C2,0,38*,-2,18
CNC[C@H]1Oc2c(NS(=O)(=O)c3ccc(C)cc3)cccc2C(=O)N([C@@H](C)CO)C[C@@H]1C,2,-8,x,x
C[C@@H]1CN([C@H](C)CO)S(=O)(=O)c2ccc(Br)cc2O[C@H]1CN(C)C(=O)c1cnccn1,-4,0,x,x
CCn1nc(C)c(/C=C/C(=O)Nc2ccc(C)cc2C)c1C,0,37*,1,3
O=C(C[C@@H]1C=C[C@H](NC(=O)C2CCC2)[C@H](CO)O1)NCC1CC1,0,3,x,x
O=C(Oc1cccc(-n2cnnn2)c1)c1ccccc1Cl,46*,-18,x,12
C/C=C/c1cnc2c(c1)C(=O)N([C@H](C)CO)C[C@H](C)[C@@H](CN(C)C(=O)NC1CCCC1)O2,0,1,x,x
COc1ccccc1NC(=S)N1CCN(c2ccccc2F)CC1,0,-3,4,5
CCCNC(=O)[C@H]1[C@H](CO)[C@H]2Cn3c(ccc(-c4ccc(F)cc4)c3=O)[C@H]2N1CC1CC1,-1,16*,x,x
CN(C)CC#Cc1ccc([C@@H]2[C@@H](CO)N3C(=O)CN(C(=O)c4cccc(F)c4)C[C@@H]23)cc1,2,22*,x,x
CCCCCCCCN1C(=O)[C@H](CC(=O)NCCC(C)C)C[C@@]2(C(=O)OCC)CCCC=C12,-5,21*,x,x
COc1ccc(S(=O)(=O)N(C)C[C@@H]2Oc3c(NC(=O)c4ccncc4)cccc3C(=O)N([C@@H](C)CO)C[C@H]2C)cc1,0,17*,x,x
COc1ccc2c(C)c(C(=O)NCC(C)O)oc2c1OC (stereo unspecified),x,x,-1,59*
Cc1nc(C)c(CC(=O)N2CCc3c([nH]c4ccccc34)C2c2ccccn2)s1 (stereo unspecified),10,18*,-3,7
CC(C)(C)Cc1nnc(NC(=O)Cc2cccs2)s1,9,29*,10,20
CCCCc1nc(Cl)c(C#N)c2c1CCCC2,-1,-4,-1,-9
C[C@H](CO)N1C[C@H](C)[C@@H](CN(C)C(=O)Nc2ccccc2)OCc2cnnn2CCCC1=O,-3,-1,x,x
COc1ccc(C(C)=O)cc1CSc1nnc(Nc2c(C)cccc2C)s1,0,21*,-3,-14
CC(=O)N(C)C[C@@H]1Oc2ncc(C#C[C@H](C)O)cc2C(=O)N([C@H](C)CO)C[C@@H]1C,0,0,x,x
O=C(Nc1ccccc1N1CCCC1)c1ccc(Br)o1,x,x,6,-1
COc1ccc(CN(C)C[C@H]2OCCCC[C@@H](C)Oc3ccc(NC(=O)Nc4ccc(C(F)(F)F)cc4)cc3C(=O)N([C@H](C)CO)C[C@H]2C)cc1,-2,12,x,x
SMILES,Casp6 inh,SIRT5 inh,NSD2 HMT inh,SUMO HTRF inh
CO[C@H]1CN(C)C(=O)c2ccc(NC(C)=O)cc2OC[C@H](C)N(CCC(F)(F)F)C[C@@H]1C,3,3,x,x
C[C@H]1CN([C@@H](C)CO)C(=O)c2ccccc2-c2ccccc2CO[C@@H]1CN(C)Cc1cccc(C(F)(F)F)c1,0,19*,x,x
C[C@@H]1CCCCO[C@@H](CN(C)Cc2ccc(C(F)(F)F)cc2)[C@H](C)CN([C@@H](C)CO)C(=O)c2cc(NS(=O)(=O)c3ccccc3)ccc2O1,1,21*,x,x
C/C=C/c1ccc2c(c1)O[C@@H](CN(C)Cc1ccccc1F)[C@H](C)CN([C@@H](C)CO)S2(=O)=O,-1,19*,x,x
Cc1ccc(C)c(NC(=O)CCC(=O)NNC(=S)Nc2ccccc2)c1,0,-4,-1,1
C[C@H]1CN([C@@H](C)CO)C(=O)c2cc(Br)cnc2O[C@@H]1CN(C)Cc1ccncc1,2,-5,x,x
CO[C@@H]1CN(C)C(=O)c2cc(NS(=O)(=O)c3cn(C)cn3)ccc2OC[C@@H](C)N(Cc2cccc(F)c2)C[C@@H]1C,0,x,x,x
CCC(=O)Nc1ccc2c(c1)C(=O)N(C)C[C@@H](OC)[C@@H](C)CN(CCC(F)(F)F)[C@H](C)CO2,-3,16*,x,x
C[C@@H]1CN([C@@H](C)CO)C(=O)Cc2cc(NC(=O)NC3CCCCC3)ccc2O[C@H]1CN(C)Cc1ccc(Oc2ccccc2)cc1,3,3,x,x
O=C(Nc1ccccc1F)N[C@H]1CC[C@@H](CC(=O)N2CCCCC2)O[C@H]1CO,-7,10,x,x
O=C(COC(=O)c1ccccn1)Nc1ncc(C(F)(F)F)cc1Cl,x,x,-2,24
